Measurements: PubChem BioAssay AID1159580 (chemical genetic matrix, 2015)
Values joined by “and” are separate entries in the source; they are usually repeats but may differ in a detail not shown here. Equal entries are not always repeated. Screen size: about 5,500 compounds; about 2,000 (36%) were called active. Another 18% or so got no clear call; they are omitted. Rule as the data show it: active = normalized growth mostly below about 0.91 (no sharp cut-off); inconclusive = no clear call, values can overlap the other calls; inactive = mostly above about 0.92. Some of the results follow.

Experiment: chemical genetic growth profiling, strain panel (AID 1159580);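 also: tested at 20 µM; growth read once vehicle control cultures reached saturation at 30 °C; 1 = growth at the plate median or of vehicle wells; lower values mean less growth of the strain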
Conditions: S. cerevisiae deletion strains, growth OD

Measured: normalized growth

CCNc1nc(Cl)nc(NC(C)C)n1
inactive: locus YAL013W, strain DEP1, stronger effect = lower value 1.01 | locus YAL021C, strain ccr4, stronger effect = lower value 0.995 | locus YAL026C, strain drs2, stronger effect = lower value 1.01 | locus YAL030W, strain snc1, stronger effect = lower value 0.999 | locus YBL061C, strain skt5, stronger effect = lower value 1.01 | locus YBR009C, strain hhf1, stronger effect = lower value 0.99 | locus YBR021W, strain FUR4, stronger effect = lower value 1.02 | locus YBR023C, strain chs3, stronger effect = lower value 0.998 | locus YBR171W, strain sec66, stronger effect = lower value 0.995 | locus YBR229C, strain ROT2, stronger effect = lower value 1.01 | locus YBR231C, strain swc5, stronger effect = lower value 1.01 | locus YBR279W, strain paf1, stronger effect = lower value 0.998 | locus YCL011C, strain gbp2, stronger effect = lower value 0.993 | locus YCL016C, strain dcc1, stronger effect = lower value 0.995 | locus YCL029C, strain bik1, stronger effect = lower value 1.02 | locus YCL061C, strain MRC1, stronger effect = lower value 0.99 | locus YCL069W, strain vba3, stronger effect = lower value 0.997 | locus YCR088W, strain abp1, stronger effect = lower value 1 | locus YDL005C, strain med2, stronger effect = lower value 0.999 | locus YDL035C, strain GPR1, stronger effect = lower value 1.01 | locus YDL040C, strain nat1, stronger effect = lower value 1 | locus YDL074C, strain BRE1, stronger effect = lower value 1.01 | locus YDL101C, strain DUN1, stronger effect = lower value 1.03 | locus YDL134C, strain PPH21, stronger effect = lower value 1.02 | locus YDL185W, strain tfp1, stronger effect = lower value 1.02 | locus YDL192W, strain arf1, stronger effect = lower value 1.02 | locus YDR001C, strain nth1, stronger effect = lower value 0.992 | locus YDR069C, strain doa4, stronger effect = lower value 1.01 | locus YDR101C, strain arx1, stronger effect = lower value 1.02 | locus YDR137W, strain rgp1, stronger effect = lower value 0.999 | locus YDR150W, strain NUM1, stronger effect = lower value 1.02 | locus YDR159W, strain sac3, stronger effect = lower value 1.01 | locus YDR162C, strain NBP2, stronger effect = lower value 1.04 | locus YDR195W, strain ref2 0.987 | locus YDR297W, strain sur2, stronger effect = lower value 1 | locus YDR318W, strain mcm21, stronger effect = lower value 1.03 | locus YDR334W, strain swr1, stronger effect = lower value 0.999 | locus YDR335W, strain msn5, stronger effect = lower value 1.01 | locus YDR388W, stronger effect = lower value 1.01 | locus YDR392W, strain spt3, stronger effect = lower value 1.01 | locus YDR502C, strain sam2, stronger effect = lower value 1.02 | locus YEL003W, strain gim4, stronger effect = lower value 0.994 | locus YEL037C, strain rad23, stronger effect = lower value 1.01 | locus YEL061C, strain CIN8 (second series), stronger effect = lower value 1.01 | locus YEL061C, strain CIN8, stronger effect = lower value 1.01 | locus YER015W, strain faa2, stronger effect = lower value 1 | locus YER016W, strain bim1, stronger effect = lower value 0.997 | locus YER110C, stronger effect = lower value 1.02 | locus YER111C, strain swi4, stronger effect = lower value 1 | locus YER155C, strain BEM2 (second series), stronger effect = lower value 0.993 | locus YER155C, strain BEM2, stronger effect = lower value 1 | locus YER167W, strain BCK2, stronger effect = lower value 1.02 | locus YFR010W, strain ubp6, stronger effect = lower value 1.01 | locus YGL078C, strain dbp3, stronger effect = lower value 1.02 | locus YGL086W, strain mad1, stronger effect = lower value 1.01 | locus YGL167C, strain pmr1, stronger effect = lower value 0.994 | locus YGL173C, strain kem1, stronger effect = lower value 1.01 | locus YGL227W, strain vid30, stronger effect = lower value 0.999 | locus YGL240W, strain doc1, stronger effect = lower value 0.98 | locus YGL248W, strain PDE1, stronger effect = lower value 1.01 | locus YGL253W, strain hxk2, stronger effect = lower value 1 | locus YGR078C, strain PAC10, stronger effect = lower value 1.02 | locus YGR135W, strain pre9, stronger effect = lower value 1.01 | locus YGR229C, strain SMI1, stronger effect = lower value 1.02 | locus YGR252W, strain gcn5, stronger effect = lower value 1 | locus YHR013C, strain ard1, stronger effect = lower value 1.01 | locus YHR027C, strain rpn1, stronger effect = lower value 1 | locus YHR030C, strain SLT2, stronger effect = lower value 1.03 and 0.992 | locus YHR079C, strain IRE1 (second series), stronger effect = lower value 1.02 | locus YHR079C, strain IRE1, stronger effect = lower value 0.99 | locus YHR094C, strain hxt1, stronger effect = lower value 1.02 | locus YHR129C, strain ARP1, stronger effect = lower value 1.01 | locus YHR142W, strain chs7, stronger effect = lower value 0.972 | locus YHR200W, strain rpn10, stronger effect = lower value 1.02 | locus YIL066C, strain RNR3, stronger effect = lower value 0.944 | locus YIL073C, strain SPO22, stronger effect = lower value 1.04 | locus YIL125W, strain kgd1, stronger effect = lower value 1.02 | locus YIR030C, strain dcg1, stronger effect = lower value 1.03 | locus YJL092W, strain hpr5, stronger effect = lower value 0.998 | locus YJL095W, strain BCK1 (second series), stronger effect = lower value 1 | locus YJL095W, strain BCK1, stronger effect = lower value 1 and 0.985 | locus YJL115W, strain asf1, stronger effect = lower value 1.01 | locus YJL129C, strain trk1, stronger effect = lower value 0.982 | locus YJL134W, strain LCB3, stronger effect = lower value 1.03 | locus YJL154C, strain vps35, stronger effect = lower value 0.996 | locus YJL164C, strain tpk1, stronger effect = lower value 0.998 | locus YJL166W, strain qcr8, stronger effect = lower value 0.993 | locus YJL168C, strain set2, stronger effect = lower value 1.02 | locus YJL187C, strain SWE1 (second series), stronger effect = lower value 1.02 | locus YJR043C, strain POL32, stronger effect = lower value 1.02 | locus YJR066W, strain TOR1, stronger effect = lower value 0.959
